Data: PubChem BioAssay AID1159580 (chemical genetic matrix, 2015)
The campaign covered roughly 5,500 compounds. About 2,000 (36%) were called active. Another 18% or so got no clear call; they are omitted. Rule as the data show it: active = normalized growth mostly below about 0.91 (no sharp cut-off); inconclusive = no clear call, values can overlap the other calls; inactive = mostly above about 0.92. Some of the results follow.

Experiment: chemical genetic growth profiling, strain panel (AID 1159580);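 also: tested at 20 µM; growth read once vehicle control cultures reached saturation at 30 °C; 1 = growth at the plate median or of vehicle wells; lower values mean less growth of the strain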
Settings: growth OD
[1] = S. cerevisiae deletion strains, locus YAL013W, strain DEP1, stronger effect = lower value
[2] = S. cerevisiae deletion strains, locus YBR229C, strain ROT2, stronger effect = lower value
[3] = S. cerevisiae deletion strains, locus YDL101C, strain DUN1, stronger effect = lower value
[4] = S. cerevisiae deletion strains, locus YDL134C, strain PPH21, stronger effect = lower value
[5] = S. cerevisiae deletion strains, locus YDR150W, strain NUM1, stronger effect = lower value
[6] = S. cerevisiae deletion strains, locus YEL061C, strain CIN8, stronger effect = lower value
[7] = S. cerevisiae deletion strains, locus YGR078C, strain PAC10, stronger effect = lower value
[8] = S. cerevisiae deletion strains, locus YGR229C, strain SMI1, stronger effect = lower value
[9] = S. cerevisiae deletion strains, locus YHR030C, strain SLT2, stronger effect = lower value
[10] = S. cerevisiae deletion strains, locus YHR087W, strain rtc3, stronger effect = lower value
[11] = S. cerevisiae deletion strains, locus YJL187C, strain SWE1, stronger effect = lower value
[12] = S. cerevisiae deletion strains, locus YJR043C, strain POL32, stronger effect = lower value
[13] = S. cerevisiae deletion strains, locus YJR075W, strain HOC1, stronger effect = lower value
[14] = S. cerevisiae deletion strains, locus YLR039C, strain RIC1, stronger effect = lower value
[15] = S. cerevisiae deletion strains, locus YLR058C, strain SHM2 (second series), stronger effect = lower value
[16] = S. cerevisiae deletion strains, locus YLR085C, strain ARP6, stronger effect = lower value
[17] = S. cerevisiae deletion strains, locus YLR262C, strain YPT6, stronger effect = lower value
[18] = S. cerevisiae deletion strains, locus YML094W, strain GIM5, stronger effect = lower value
[19] = S. cerevisiae deletion strains, locus YMR219W, strain ESC1, stronger effect = lower value
[20] = S. cerevisiae deletion strains, locus YMR263W, strain SAP30, stronger effect = lower value
[21] = S. cerevisiae deletion strains, locus YNL153C, strain GIM3, stronger effect = lower value
[22] = S. cerevisiae deletion strains, locus YNL298W, strain CLA4 (second series), stronger effect = lower value
[23] = S. cerevisiae deletion strains, locus YNL322C, strain KRE1, stronger effect = lower value
[24] = S. cerevisiae deletion strains, locus YNR030W, strain Alg12, stronger effect = lower value
[25] = S. cerevisiae deletion strains, locus YPL055C, strain LGE1, stronger effect = lower value
[26] = S. cerevisiae deletion strains, locus YPL241C, strain CIN2, stronger effect = lower value
[27] = S. cerevisiae deletion strains, locus YPR135W, strain CTF4, stronger effect = lower value

Measured: normalized growth

O=C1CSCC(=O)N1c1ccc(F)c(Cl)c1
active: [24] 0.281 | [26] 0.378
inactive: [1] 0.993 | [2] 0.994 | [3] 1 | [4] 0.99 | [5] 0.935 | [6] 0.984 | [7] 0.994 | [8] 0.985 | [9] 0.996 | [10] 0.981 | [11] 1 | [12] 0.925 | [13] 0.989 | [14] 1.02 | [15] 1 | [16] 0.978 | [17] 0.995 | [18] 0.992 | [19] 1 | [20] 0.994 | [21] 0.997 | [22] 0.998 | [23] 0.979 | [25] 0.97 | [27] 1

CC(=O)c1ccc(N2C(=O)CSCC2=O)cc1
inactive: [1] 0.999 | [2] 0.999 | [3] 1.01 | [4] 0.977 | [5] 0.984 | [6] 1.02 | [7] 1 | [8] 0.972 | [9] 1.02 | [10] 1 | [12] 0.991 | [13] 1.02 | [14] 0.962 | [15] 0.999 | [16] 1.04 | [17] 0.912 | [18] 1.03 | [19] 0.994 | [20] 0.999 | S. cerevisiae deletion strains, locus YMR307W, strain GAS1, stronger effect = lower value 1.11 | [21] 1.01 | [22] 0.992 | [23] 0.988 | [24] 0.996 | [25] 1.02 | [26] 0.983 | [27] 0.99 | S. cerevisiae strains, strain wild type, stronger effect = lower value 0.97

O=C1C2C3C=CC(C3)C2C(=O)N1c1ccc(F)c(F)c1 (stereo not drawn)
inactive: [1] 1.01 | [2] 1.03 | S. cerevisiae deletion strains, locus YCL061C, strain MRC1, stronger effect = lower value 0.986 | [3] 0.993 | [4] 0.999 | [5] 0.997 | [6] 1.03 | [7] 0.994 | [9] 1.01 | [10] 0.995 | [11] 1.01 | [12] 0.957 | [13] 1.01 | S. cerevisiae deletion strains, locus YKL190W, strain CNB1, stronger effect = lower value 0.99 | [14] 0.995 | [15] 0.981 | [16] 1.06 | [17] 0.992 | [18] 1.01 | [19] 1 | [20] 1 | [21] 0.983 | [22] 0.982 | [23] 1.02 | [24] 1.02 | [25] 1.06 | [26] 0.994 | [27] 0.975

CC(O)C(C)OC(=O)[C@@H]1C[C@@H]2c3cccc4c3c(cn4C(C)C)C[C@H]2N(C)C1 (stereo partly drawn)
inactive: S. cerevisiae deletion strains, locus YAL040C, strain CLN3, stronger effect = lower value 0.977 | S. cerevisiae deletion strains, locus YCL061C, strain MRC1 (second series), stronger effect = lower value 0.98 | S. cerevisiae deletion strains, locus YDR363W, strain ESC2, stronger effect = lower value 0.996 | S. cerevisiae deletion strains, locus YER002W, strain NOP16, stronger effect = lower value 1 | S. cerevisiae deletion strains, locus YNL175C, strain NOP13, stronger effect = lower value 1 | S. cerevisiae deletion strains, locus YNL197C, strain WHI3, stronger effect = lower value 0.991 | S. cerevisiae deletion strains, locus YNL224C, strain SQS1, stronger effect = lower value 1.01 | [23] 0.973 | S. cerevisiae deletion strains, locus YOR083W, strain WHI5 (second series), stronger effect = lower value 0.99 | [25] 1
